The source of these data is PubChem BioAssay AID720706 (Broad Institute, 2013).

Where “and” joins values, the source holds several entries; their conditions need not be identical. Identical values can stand only once. In all, about 350,000 compounds went through this assay and about 5,500 (1.6%) were called active. The sample holds actives, similar compounds and a random draw of the others, so the mix is not that of the screen.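 How the source made its calls: active means significant combined selectivity score with lowered wild-type GFP, culture density cut under 30%, mutant RFP and density less affected; inactive means any of these conditions unmet.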

The nature of this assay: GFP drop in mixed WT/humanized-ribosome E. coli culture – GFP/RFP fluorescence, OD600, single point, bacterial rRNA inhibitor project, primary screen (AID 720706). The conditions noted are these: E. coli WT GFP vs humanized-ribosome RFP mutants, 24 h; GFP signal change (wild-type ribosome): stronger effect = lower value, concentration not given here unless noted; OD600 change: measured here: OD600 growth unless noted; RFP signal change: measured here: RFP humanized mutant strains, concentration not given here unless noted.
Consider `COc1cccc(-c2ccc3n(c2=O)C[C@@H]2[C@@H](CO)[C@H](C(=O)O)[C@H]3N2C(=O)c2cnccn2)c1`, for which the GFP signal change (wild-type ribosome) was 0.18% (inactive), the OD600 change was determined as 2.71% and the RFP signal change was determined as -2.44%.
On the same counts, the results for `O=C1CC(=O)N(Cc2ccccc2)C(=O)N1CCCCCCN1C(=O)CC(=O)N(Cc2ccccc2)C1=O` are -23.4% (active), 8% and -3.78%.
Consider `Clc1ccc([C@@H]2CC3CCC2N3)cn1` (stereo not given in full), for which the GFP signal change (wild-type ribosome) is 0.922% [stronger effect = lower value, DMSO median 0, no signal -100] (inactive); the OD600 change is -1.31% [measured here: OD600 growth, DMSO median 0, no signal -100]; the RFP signal change is -1.9% [measured here: RFP humanized mutant strains, DMSO median 0, no signal -100, concentration not given here].
`CN(c1ccccc1)c1ccc([N+](=O)[O-])c2nonc12`: the GFP signal change (wild-type ribosome) was -8.38% (active), the OD600 change is -3.73% and the RFP signal change was -4.23%.
Taken in the same sequence, the figures for `COC(=O)[C@@H]1[C@@H](CO)[C@@H]2Cn3c(ccc(-c4cccc(C(=O)N(C)C)c4)c3=O)[C@H]1N2C(=O)NC(C)C` were 1.25% (inactive), 8.61% and -0.784%.
On to `C/C=C/c1ccc(C2[C@@H]3CN(S(C)(=O)=O)C[C@H]2N3)cc1` (stereo not given in full), for which the GFP signal change (wild-type ribosome) is 0.848% [stronger effect = lower value, DMSO median 0, no signal -100] (inactive); the OD600 change was 10.1% [measured here: OD600 growth, DMSO median 0, no signal -100]; the RFP signal change was 0.743% [measured here: RFP humanized mutant strains, DMSO median 0, no signal -100, concentration not given here].
Taken in the same sequence, the figures for `O=C(Cc1ccccc1)N1CCCCN2[C@H](C1)[C@H](c1ccc(C#CC3(O)CCCC3)cc1)[C@@H]2CO` were -0.103% (inactive), -5.65% and -2.06%.
`O=C(Cc1ccncc1)N1CCCCN2[C@H](CO)[C@@H](c3ccc(C#CC4(O)CCCC4)cc3)[C@H]2C1`: the GFP signal change (wild-type ribosome) is 5.65% (inactive), the OD600 change was 9.16% and the RFP signal change is 1.41%.
In the case of `C=CCN1[C@@H]2CN(S(C)(=O)=O)C[C@H]1C2c1ccc(Br)cc1` (stereo not given in full), the GFP signal change (wild-type ribosome) was 0.44% [stronger effect = lower value, DMSO median 0, no signal -100] (inactive); the OD600 change is -2.24% [measured here: OD600 growth, DMSO median 0, no signal -100]; the RFP signal change was 0.309% [measured here: RFP humanized mutant strains, DMSO median 0, no signal -100, concentration not given here].
With `COC(=O)[C@@H]1[C@@H](CO)[C@@H]2Cn3c(ccc(C4=CCCCC4)c3=O)[C@H]1N2CC1CC1`, the GFP signal change (wild-type ribosome) is -0.199% (inactive), the OD600 change is -2.21% and the RFP signal change was -0.887%.
In the case of `O=C(O)[C@H]1[C@H](CO)[C@H]2Cn3c(cccc3=O)[C@@H]1N2C(=O)c1ccccc1`, the GFP signal change (wild-type ribosome) was 2.42% (inactive), the OD600 change is 7.83% and the RFP signal change is -1.92%.
For `Cc1ncoc1C(=O)NCC1=C(c2cccc3ccccc23)C[C@@H]2CC[C@H]1N2Cc1ccco1`, the GFP signal change (wild-type ribosome) is 5.41% (inactive), the OD600 change is -0.665% and the RFP signal change was -7.54%.
On the same counts, the results for `C/C(=N/O)c1ccc2ccc3ccccc3c2c1` are -48% (active), -16.4% and -10.4%.
Regarding `O=S(=O)(c1ccccc1)N1CCC2CCNC2C1` (stereo not given), the GFP signal change (wild-type ribosome) was 32.8% [stronger effect = lower value, DMSO median 0, no signal -100] (inactive); the OD600 change was 20.2% [measured here: OD600 growth, DMSO median 0, no signal -100]; the RFP signal change is 4.31% [measured here: RFP humanized mutant strains, DMSO median 0, no signal -100, concentration not given here].
Consider `COC(=O)[C@@H]1[C@@H](CO)[C@@H]2Cn3c(ccc(-c4ccc(F)cc4)c3=O)[C@H]1N2C(C)=O`, for which the GFP signal change (wild-type ribosome) was -1.54% (inactive), the OD600 change is -1.06% and the RFP signal change was -2.02%.
Taken in the same sequence, the figures for `CC12CCC3C(CCC4CC(=O)CCC43C)C1CC(=NO)C2=O` (stereo not given) were -22% (active), -9.98% and 4.28%.
Taken in the same sequence, the figures for `C[C@]12CCC3C(CC[C@H]4[C@H](O)[C@H](O)CC[C@]34C)C1CCC2=O` (stereo not given in full) were -22.2% (inactive), -18.8% and 3.96%.
Taken in the same sequence, the figures for `C[C@]12CCC3C(CC[C@H]4C[C@@H](O)CC[C@]34C)C1C[C@@H](O)[C@H]2O` (stereo not given in full) were -1.03% (inactive), 2.49% and 0.13%.
With `CCOc1ccc(-c2cc(C)[n+](CCN(CC)CC)c(-c3ccc(OCC)cc3)c2)cc1`, the GFP signal change (wild-type ribosome) was -47.8% (active), the OD600 change was -15.2% and the RFP signal change was -13.2%.
In the case of `FC(F)(F)CN1CC2C(c3ccc(Br)cc3)C(C1)N2CC1CC1` (stereo not given), the GFP signal change (wild-type ribosome) was -5.85% [stronger effect = lower value, DMSO median 0, no signal -100] (inactive); the OD600 change was -3.54% [measured here: OD600 growth, DMSO median 0, no signal -100]; the RFP signal change was -0.25% [measured here: RFP humanized mutant strains, DMSO median 0, no signal -100, concentration not given here].
As to `CC(=O)N1C[C@@H]2C(c3ccc(Br)cc3)[C@H](C1)N2C` (stereo not given in full), the GFP signal change (wild-type ribosome) is -0.325% [stronger effect = lower value, DMSO median 0, no signal -100] (inactive) and 1.25% [stronger effect = lower value, DMSO median 0, no signal -100] (inactive); the OD600 change was 4.6% [measured here: OD600 growth, DMSO median 0, no signal -100] and 7.11% [measured here: OD600 growth, DMSO median 0, no signal -100]; the RFP signal change is -3.94% [measured here: RFP humanized mutant strains, DMSO median 0, no signal -100, concentration not given here] and 0.471% [measured here: RFP humanized mutant strains, DMSO median 0, no signal -100, concentration not given here].
On to `CCN(CC)c1ccc([N+](=O)[O-])c2cccnc12`, for which the GFP signal change (wild-type ribosome) is -44.1% (inactive), the OD600 change was -57.8% and the RFP signal change was -2.59%.
In the case of `CCC(C)NC1(c2ccccc2)CCCCC1` (stereo not given), the GFP signal change (wild-type ribosome) was 11.4% (inactive), the OD600 change amounted to 7.39% and the RFP signal change stood at 4.1%.
On the same counts, the results for `O=C(CN1CCCC1=O)NCCc1ccccc1` are 13.1% (inactive), 9.85% and 2.04%.
Taken in the same sequence, the figures for `CN(C)CC1Oc2ccccc2OC1(O)c1ccccc1` (stereo not given) were -40.9% (active), -11.5% and -12.2%.
Regarding `FC(F)(F)CN1CC2NC(C1)C2c1ccc(Br)cc1` (stereo not given), the GFP signal change (wild-type ribosome) is -1.54% [stronger effect = lower value, DMSO median 0, no signal -100] (inactive); the OD600 change is -0.568% [measured here: OD600 growth, DMSO median 0, no signal -100]; the RFP signal change was -0.0575% [measured here: RFP humanized mutant strains, DMSO median 0, no signal -100, concentration not given here].
Turning to `Brc1ccc2c(c1)CNCc1cnnn1-2`, the GFP signal change (wild-type ribosome) was 21.4% [stronger effect = lower value, DMSO median 0, no signal -100] (inactive); the OD600 change was 6.17% [measured here: OD600 growth, DMSO median 0, no signal -100]; the RFP signal change was 0.786% [measured here: RFP humanized mutant strains, DMSO median 0, no signal -100, concentration not given here].
On to `CS(=O)(=O)N1CCC2CCNC2C1` (stereo not given), for which the GFP signal change (wild-type ribosome) was -44.3% [stronger effect = lower value, DMSO median 0, no signal -100] (inactive); the OD600 change is -74.4% [measured here: OD600 growth, DMSO median 0, no signal -100]; the RFP signal change is -13% [measured here: RFP humanized mutant strains, DMSO median 0, no signal -100, concentration not given here].
With `COc1ccccc1CN1[C@@H](CO)[C@@H](c2ccccc2)C12CN(C(=O)Cc1ccccc1)C2`, the GFP signal change (wild-type ribosome) is -13.7% [stronger effect = lower value, DMSO median 0, no signal -100] (inactive); the OD600 change is -27.1% [measured here: OD600 growth, DMSO median 0, no signal -100]; the RFP signal change is -0.899% [measured here: RFP humanized mutant strains, DMSO median 0, no signal -100, concentration not given here].
On the same counts, the results for `O=[N+]([O-])c1cnc2ccc3ccccc3c2c1` are -67.7% (inactive), -75.7% and -31.1%.
